Assay results from PubChem BioAssay AID1851 (National Center for Advancing Translational Sciences (NCATS), 2009).
In all, about 16,000 compounds went through this assay and about 5,700 (36%) were called active. Roughly 24% stayed inconclusive and do not appear here. The list shows a part of the results. A number with no mark means an inactive call. The call rests on the fitted dose curve; in most records, active means well fitted curve in the direction sought with a large enough effect; inconclusive means small, poorly fitted or top-dose-only effect, or effect the other way; inactive means no such curve, though single readings can be large or run the other way.

target: Cytochrome P450 1A2 (Homo sapiens) (UniProt P05177); assay: Cytochrome panel assay with activity outcomes; conditions: recombinant CYP, pro-luciferin dealkylation, luminescence, p450-cyp1a2; series mostly up to 57.1 µM; activity, negative = inhibition: at the top concentration
On the % scale 0 is the no-effect control and ±100 the full control effect.

Chain of Cytochrome P450 1A2 (Homo sapiens) (P05177 whole entry, looked up): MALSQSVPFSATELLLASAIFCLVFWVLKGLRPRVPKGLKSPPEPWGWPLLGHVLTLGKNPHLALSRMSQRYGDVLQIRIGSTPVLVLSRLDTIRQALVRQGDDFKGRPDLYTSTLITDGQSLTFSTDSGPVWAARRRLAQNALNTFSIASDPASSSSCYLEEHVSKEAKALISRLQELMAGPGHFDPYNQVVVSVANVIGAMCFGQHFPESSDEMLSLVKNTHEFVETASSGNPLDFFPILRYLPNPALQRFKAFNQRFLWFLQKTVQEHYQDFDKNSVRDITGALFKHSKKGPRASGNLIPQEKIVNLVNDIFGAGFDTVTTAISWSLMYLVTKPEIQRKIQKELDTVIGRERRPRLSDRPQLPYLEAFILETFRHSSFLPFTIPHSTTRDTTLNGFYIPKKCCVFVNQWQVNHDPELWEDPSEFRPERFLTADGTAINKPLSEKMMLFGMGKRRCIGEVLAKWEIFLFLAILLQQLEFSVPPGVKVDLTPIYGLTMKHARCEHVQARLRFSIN

SMILES | activity, negative = inhibition | AC50
COc1cc(C)ccc1OCCOc1cc(C)ccc1Cl | -29.1% | 
CN(C(=O)COc1cccc(Br)c1)C1CCS(=O)(=O)C1 (centres undefined) | -26.4% | 
c1cn(-c2ccnc(-c3ccc4c(c3)OCO4)n2)cn1 |  | 0.0251 µM (active)
Cc1cccc(CSc2cccc3cccnc23)c1 |  | 2 µM (active)
O=C(Cn1cnc2ccccc2c1=O)NCCC(=O)Nc1ccc2c(c1)OCCO2 | -28.5% | 
CCN(CCCNC(=O)CC(C(=O)N1CCc2ccccc21)n1ccnc1)c1ccccc1 (centres undefined) |  | 3.16 µM (active)
C(=N\n1cnnc1)/c1cccn1-c1ccccc1 |  | 8.91 µM (active)
CCCCOC(=O)CSc1nnc(-c2cc(OC)c(OC)c(OC)c2)o1 |  | 31.6 µM (active)
Cc1ccc(CN2C(=O)CCC2C(=O)NCc2cccnc2)cc1 (centres undefined) | 1.64% | 
CCCc1cc2c(cc1NC(=O)c1ccccc1C)OCO2 |  | 2.24 µM (active)
COC(=O)[C@@H]1[C@@H]2C[C@H]3c4[nH]c5ccccc5c4CCN3C[C@@H]2CC[C@@H]1OS(=O)(=O)O | -10.3% [at 2.29 µM] | 
O=C(c1ccco1)N1CCN(C(=O)C2(S(=O)(=O)c3ccc(Cl)cc3)CC2)CC1 | -22% | 
C#CCCCO/N=C1/C[C@@H](O)[C@@H](O)[C@@H]2[C@@H]3C(=O)N(C4CCCCC4)C(=O)[C@H]3CC[C@H]12 | 7.63% [at 11.4 µM] | 
Cc1cc(SCC(=O)c2cccs2)nc2c(C)cccc12 |  | 0.891 µM (active)
COC(=O)c1ccccc1NC(=O)c1ccc(COc2ccc(C)c(C)c2)o1 |  | 2.82 µM (active)
CCOc1cc(CNCCO)c(Cl)cc1OCC(=O)NCCc1ccccc1 |  | 6.31 µM (active)
N#Cc1cccc(-c2nc3cnc(Oc4cccc(Cl)c4)nc3n(C3CC3)c2=O)c1 |  | 2.51 µM (active)
Cc1nn2c([nH]c(=O)c3ccccc32)c1C=O |  | 2.51 µM (active)
Cc1nc2cnc(Oc3cccc(Cl)c3)nc2n(CCc2ccccc2)c1=O |  | 12.6 µM (active)
CC(C)C(NS(=O)(=O)c1cccc2nsnc12)C(=O)N1CCc2ccccc2C1 (centres undefined) | -21.9% | 
Cc1cccc(CNc2nc(-c3ccc4c(c3)OCO4)nc3ccccc23)c1 |  | 0.631 µM (active)
COC(=O)C/C=C\[C@@H](C)[C@@H](/C=N\OC[C@@H](O)COCc1ccco1)NS(=O)(=O)c1ccc(C)cc1 | 3.98% [at 11.4 µM] | 
O=C(/C=C\c1ccc(O)c(O)c1)O[C@@H]1C[C@](O)(C(=O)O)C[C@@H](O)[C@@H]1O | 4.71% [at 25.6 µM] | 
CCOCC(=O)Nc1cc(C(=O)Nc2ccccc2)ccc1Cl |  | 2.51 µM (active)
O=C(NCCCN1CCc2ccccc2C1)C1CCN(S(=O)(=O)N2CCCC2)CC1 | 3.7% | 

SMILES | activity, negative = inhibition | AC50
Cc1ccc(-n2c(SCC(=O)NCc3ccco3)nc3sc4c(c3c2=O)CC(C)(C)SC4)cc1 | -16.6% | 
CCc1c2c(nc3cccc(SC)c13)COC2 |  | 2.51 µM (active)
COc1ccccc1CN1CCCC2(CCN(C(=O)c3cccn3C)CC2)C1 | -18.4% | 
CCC(C)(C)N=C(NC#N)Nc1cccnc1 |  | 12.6 µM (active)
O=C(c1cccc(F)c1)N1CCC2(CCN(Cc3nccs3)CC2)CC1 |  | 1.58 µM (active)
Cc1cccc(C(=O)NCN2CCN(c3ccccc3C#N)CC2)c1 |  | 20 µM (active)
O=C(NCCc1ccc(Cl)cc1)Nc1cccc(Cl)c1 |  | 4.47 µM (active)
O=C(c1sc2ccccc2c1Cl)N(Cc1ccccc1)C1CCS(=O)(=O)C1 (centres undefined) | -12.4% | 
CCOC(=O)/C(C#N)=C1/C=CN(C)C=N1 | -5.3% | 
O=C(c1cccs1)N1CCN(C(=O)C(c2ccccc2)c2ccccc2)CC1 | -5.01% | 
CC(C)C(C(=O)O)N1C(=O)/C(=C/C=C/c2ccco2)SC1=S (centres undefined) | -22% | 
COc1cccc(Nc2ncc3nc(CCc4ccccc4)c(=O)n(CCC#N)c3n2)c1 | -9.26% | 
O=C(N/N=C\c1ccc(Sc2ccccn2)o1)c1cccc(Br)c1 |  | 15.8 µM (active)
c1ccc(CN2c3ccccc3-c3nc4ccccc4n3C2c2ccccn2)cc1 (centres undefined) |  | 4.47 µM (active)
CC(=O)N(O)CCCCCNC(=O)CCC(=O)N(O)CCCCCNC(=O)CCC(=O)N(O)CCCCCN | -5.91% [at 25.6 µM] | 
O=S(=O)(c1ccc(Br)cc1)N1CCN(S(=O)(=O)c2ccc(Br)cc2)CC1 | -11.2% [at 11.4 µM] | 
O=C1C2[C@@H](c3ccccc3)N[C@@H](c3ccccc3)C1[C@H](c1ccccc1)N[C@H]2c1ccccc1 | -18.6% [at 11.4 µM] | 
CC(C)CN1CCC2(CC1)CCN(C(=O)c1csnn1)CC2 | -2.25% | 
Cc1cccc(NC(=O)Cn2c(=O)n3nc(CCn4nc(C)cc4C)nc3c3ccccc32)c1 | -14.4% | 
CCCCN(C)Cc1c(C)[nH]c2ccc(Cl)cc2c1=O |  | 5.01 µM (active)
COc1ccc(NC(=O)N2CCC3(CC2)CCN(S(C)(=O)=O)CC3)cc1 | 3.99% | 
COc1ccc2[nH]cc(CCNc3ccnc(-c4ccoc4)n3)c2c1 |  | 0.501 µM (active)
CS(=O)(=O)Nc1cccc(-c2ccc3ncnc(NCc4cccs4)c3c2)c1 |  | 0.0794 µM (active)
FC(F)(F)c1ccccc1-c1nc(NCCN2CCOCC2)c2ccccc2n1 |  | 12.6 µM (active)
